The panel holds about 83,000 compounds, 20% with a hit somewhere; the sample as a whole holds those more often.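 Activity criterion: percent growth below 10, measured after cells in 96-well plates were exposed to a single compound concentration for 48 hours.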 Activity calls are given as the source filed them.
Tested on: DU-145 prostate
Test: NCI-60 one-dose screen, 48 h (100 = growth as untreated, 0 = no growth, -100 = all killed)
Details: 10 µM unless noted

`CN1CCN(Cc2ccc(NC(=O)c3cncc(C#Cc4cnc5ccc(NCCCO)nn45)c3)cc2C(F)(F)F)CC1` was tested. Which growth did it give?
The growth was -16.5% (active).

How did the growth turn out when `COC(=O)c1[nH]nc2c1C1(C(=O)N(C)c3ccccc31)C(C#N)=C(N)O2` (stereo not given) was run?
The growth was 102% (inactive).

For `O=C(Cn1cc(-c2ccccc2)nn1)Nc1nc(-c2ccc(Cl)cc2)cs1`, which growth is on record?
The growth was 108% (inactive).

`COc1cc(OC)c(S(N)(=O)=O)cc1C(C)=O` was tested. Which growth did it give?
The growth was 108% (inactive).

With `COc1ccccc1N1CCN(C2=CC(=O)C(C)=C(C)C2=O)CC1` as the compound, how does the growth read?
Its growth is 105% (inactive).

With `NC(N)=Nc1ccc(Oc2cccc(Nc3ccc(Br)c(C(F)(F)F)c3)c2)cn1` as the compound, how does the growth read?
Its growth is -94.5% (active).

With `Cn1ccnc1C(=O)/C=C/c1ccc(CNC(=O)c2ccc(F)cc2)cc1` as the compound, how does the growth read?
The growth was 13.2% (inactive).

How did the growth turn out when `Cc1c(Cl)cccc1S(=O)(=O)Nc1ccc2c(c1)C(=O)N(C1CCC(=O)NC1=O)C2=O` (stereo not given) was run?
Its growth is 108% (inactive).

Which growth does the source give for `NS(=O)(=O)c1ccc(-n2cc(-c3cccc(NC(=O)c4ccc(N5CCOCC5)c(C(F)(F)F)c4)c3)nn2)cc1` here?
Its growth is 41.1% (inactive).

With `CCc1cccc2c3c(sc12)C(c1ccc(OC)cc1)C(C#N)=C(/N=C/c1ccc(Cl)cc1)O3` (stereo not given) as the compound, how does the growth read?
Its growth is 18.8% (inactive).

With `Nc1ncc(-c2ccc3ncnc(N4CCc5cc(F)c(F)cc54)c3c2)cn1` as the compound, how does the growth read?
Its growth is 26% (inactive).

`COc1c(N2CC3CCCNC3C2)c(F)cc2c(=O)c(C(=O)N/N=C/c3ccc(Br)cc3)cn(C3CC3)c12` (stereo not given) was tested. Which growth did it give?
The growth was 85.5% (inactive).

How did the growth turn out when `O=C(NNc1nc2cc(F)c(F)cc2n2c(CN3CC4CNCC4C3)ccc12)c1ncccn1` (stereo not given) was run?
Its growth is 24% (inactive).

`COc1ccc(/C=C(\C#N)C(=O)N2c3ccccc3Sc3ccc(SC)cc32)cc1F` was tested. Which growth did it give?
The growth was 97.3% (inactive).

For `Cc1ccc(NC(=O)CNc2cc(C(N)=O)cc(F)c2C)c(Cl)c1`, which growth is on record?
Its growth is 87.2% (inactive).

With `CNC(=O)c1cc(Oc2ccc3nc(NC(=O)c4cccc(OC(F)(F)F)c4)sc3c2)ccn1` as the compound, how does the growth read?
Its growth is 75.4% (inactive).

For `O=C1CCCC2=C1C(c1c[nH]c3ccc(Br)cc13)Cc1cc(Br)ccc1N2` (stereo not given), which growth is on record?
Its growth is 57.6% (inactive).

`COc1cc2oc(-c3cccc(C(=O)N[C@@H](CC(C)C)C(=O)OC(C)(C)C)c3)cc(=O)c2c(OC)c1OC` was tested. Which growth did it give?
Its growth is 72.8% (inactive).

For `NC(N)=Nc1ccc(Nc2cccc(Nc3ccc(Cl)c(C(F)(F)F)c3)c2)cn1`, which growth is on record?
Its growth is 66.1% (inactive).

Which growth does the source give for `CC(=O)c1nnn(-c2c(C(=O)n3nc(C)cc3C)sc(=S)n2-c2ccccc2)c1C` here?
Its growth is 109% (inactive).

For `CS(=O)(=O)Nc1cc(-c2ccc3ncc(C#N)c(N[C@H](CO)c4ccccc4)c3c2)cnc1Cl`, which growth is on record?
The growth was 62.4% (inactive).

With `COc1ccc(C(=O)CSc2nc3c(c(Nc4ccc(S(N)(=O)=O)cc4)n2)CCCC3)cc1` as the compound, how does the growth read?
Its growth is 93.6% (inactive).

How did the growth turn out when `CCn1c(SCC(=O)Nc2cccc(C(=O)/C=C/c3ccc(Br)cc3)c2)nc2ccccc2c1=O` was run?
Its growth is 104% (inactive).

For `N#Cc1c(Nc2ccccc2)nn2c(-c3ccc([N+](=O)[O-])cc3)ccnc12`, which growth is on record?
Its growth is 109% (inactive).

With `O=C(CCn1c[n+](CC(=O)c2ccc(-c3ccccc3)cc2)c2ccccc21)Nc1cccc2cccnc12` as the compound, how does the growth read?
The growth was 78.9% (inactive).

Which growth does the source give for `COc1ccc(OC)c(-c2nc(SCC(=O)c3ccc(Br)cc3)nc(Nc3ccc(S(N)(=O)=O)cc3)c2C#N)c1` here?
The growth was 55.2% (inactive).

`FC(F)(F)c1cc(Nc2cccc(Oc3ccc(NC4=NCCN4)nc3)c2)ccc1Cl` was tested. Which growth did it give?
Its growth is -19.3% (active).

`CCO/C=N/C1=C(C#N)C(c2ccc(OC)cc2)c2sc3c(CC)cccc3c2O1` (stereo not given) was tested. Which growth did it give?
The growth was 17.6% (inactive).

`COc1ccc2c(c1)c(CC(=O)[Se]CCC#N)c(C)n2C(=O)c1ccc(Cl)cc1` was tested. Which growth did it give?
The growth was 6.8% (active).

For `CN(C)CCN(C)c1ccc2ncc(C#Cc3cncc(C(=O)Nc4ccc(CN5CCN(C)CC5)c(C(F)(F)F)c4)c3)n2n1`, which growth is on record?
Its growth is -59.2% (active).

For `NC(=O)c1c(NC(=O)c2ccccc2C(F)(F)F)sc2c1CCC(=O)C2`, which growth is on record?
Its growth is 81.2% (inactive).

Which growth does the source give for `NC(N)=Nc1ccc(Oc2cccc(NC(N)=Nc3ccc(I)cc3F)c2)cc1` here?
Its growth is 97.6% (inactive).

How did the growth turn out when `COc1ccc(CCOc2cc3c(cc2OC)CCN(C(=O)NCc2cocn2)C3c2ccc(C)cc2C)cc1` (stereo not given) was run?
The growth was 14.1% (inactive).

With `CC(C)(C)c1ccc(C(=O)Nc2nc3ccc(O)cc3s2)cc1` as the compound, how does the growth read?
The growth was 48.2% (inactive).

For `CC1(C)CC[C@]2(C(=O)N3CCOCC3)CC[C@]3(C)C(=CC[C@@H]4[C@@]5(C)C/C(=C/c6ccccn6)C(=O)C(C)(C)[C@@H]5CC[C@]43C)[C@@H]2C1`, which growth is on record?
The growth was 62.3% (inactive).

Source: PubChem BioAssay (NCI)
